From PubChem
FLuc inh: inhibitors of firefly (Photinus pyralis) luciferase. P08659. purified P. pyralis luciferase, luminescence, biochemical. Potency, µM (doses to about 115 µM), hits mostly inhibitors. actives 2.5% (n = 76,000). AID 1347043; note: nearly all actives have a fitted effect of over 65% in size
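Biochemical qHTS: compound (6-point titration) added to 10uM D-luciferin plus 10uM ATP in Tris acetate pH 7.5 buffer with Mg, Tween-20 and BSA, then purified enzyme at 10nM; light output imaged.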
HEK293 tox: cytotoxic compounds in HEK 293 cells. HEK 293 viability, ATP luminescence (CellTiter-Glo), 48-72 h. Potency, µM (series often up to 115 µM), without a hit: at the highest dose activity change, negative = cytotoxicity, actives largely listed as inhibitors. actives 6.6% (n = 94,000); note: nearly all actives have a fitted effect of over 60% in size
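qHTS cytotoxicity; HEK 293, 250 cells/well; compound pinned; 48 or 72 hr, 37 degree Celsius, 5% CO2, 95% humidity; CellTiter-Glo, 10 min RT; luminescence (ATP).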
NPR1 antag: human Npr1 receptor antagonism; HEK293 hNpr1 GloSensor cGMP, ANP-stimulated luminescence; Potency, µM (top dose mostly 46.3 µM), inactives show at the highest dose activity change, negative = inhibition, most hits filed as inhibitors; actives 1.6% (n = 76,000); AID 1347048; calls by dose curve; note: nearly all actives have a fitted effect of over 60% in size
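HEK293 cells stably expressing human Npr1 and cGMP GloSensor pGS-40F, loaded 2 h with 2% GloSensor reagent, given compound 30 min at room temperature. Luminescence read before and 20 min after 0.1 nM hNppA.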
3T3 cytotox: cytotoxic compounds in NIH 3T3 cells; AID 1345082; actives 4.3% (n = 94,000); Potency, µM (highest dose often 96.7 µM), inactives show at the highest dose activity change, negative = cytotoxicity, hits mostly inhibitors; NIH 3T3 viability, CellTiter-Glo ATP luminescence, 48-72 h; note: nearly all actives have a fitted effect of over 55% in size
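First NIH 3T3 cells are plated at 400 cells/well; next compound is pinned in; then plates incubate 48 or 72 hr at 37 °C; finally CellTiter-Glo is added and luminescence read after 10 min.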
GPT2 inh: inhibitors of human GPT2 alanine aminotransferase. Q8TD30. Recombinant GPT2, coupled pyruvate oxidase/HRP Amplex Red fluorescence. Potency, µM (titrated, usually from 57.7 µM), inactives show at the highest dose activity change, negative = inhibition, hits mostly inhibitors. actives 0.25% (n = 100,000); note: nearly all actives have a fitted effect of over 60% in size
Target sequence (Q8TD30 whole entry, looked up): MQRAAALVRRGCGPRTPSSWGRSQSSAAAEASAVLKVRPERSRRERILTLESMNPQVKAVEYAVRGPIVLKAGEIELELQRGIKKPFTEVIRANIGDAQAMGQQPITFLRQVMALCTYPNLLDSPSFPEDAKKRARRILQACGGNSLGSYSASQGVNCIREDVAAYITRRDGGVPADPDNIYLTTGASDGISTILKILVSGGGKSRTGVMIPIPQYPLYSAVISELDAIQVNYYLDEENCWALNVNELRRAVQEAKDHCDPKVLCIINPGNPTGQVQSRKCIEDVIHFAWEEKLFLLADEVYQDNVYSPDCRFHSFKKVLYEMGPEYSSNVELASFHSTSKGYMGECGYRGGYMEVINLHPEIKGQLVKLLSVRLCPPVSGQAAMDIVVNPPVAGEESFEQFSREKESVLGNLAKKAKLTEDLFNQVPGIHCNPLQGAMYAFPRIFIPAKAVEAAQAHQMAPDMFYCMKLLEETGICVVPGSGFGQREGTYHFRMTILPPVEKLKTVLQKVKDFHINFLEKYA
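Recombinant GPT2 (10ng/uL) with 250uM a-KG and 2mM L-alanine, 30 min at room temperature, in HEPES pH 7.5 buffer. Pyruvate detected by pyruvate oxidase/HRP/Amplex Red fluorescence after 30 min in the dark; AOA (50uM) as positive control.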
Starred values were filed as active, the others as inactive; i = inactive; u = inconclusive; x = not tested or not shown; [ ] = another dose, or the depositor's remark. Only some compounds are listed: those with a hit (about 10% of all), similar ones and a draw of the others. Unless noted, calls come from the whole dose curve; as a rule, active = well fitted curve in the direction sought with a large enough effect; inconclusive = small, poorly fitted or top-dose-only effect, or another doubt; inactive = no such curve, though single readings can be large; an effect the other way counts as inactive or inconclusive. % is set by controls: 0 for no effect and ±100 for the full control effect; potency is the fitted concentration of half-maximal effect.

SMILES	FLuc inh	HEK293 tox	NPR1 antag	3T3 cytotox	GPT2 inh
COCCCn1c(=O)c(C(=O)NCCc2ccc(Cl)cc2)nc2cccnc21	x	u	x	-19%	-2%
COCCNC(=O)c1cn2cc(-c3cccnc3)sc2n1	x	3%	x	-22%	-9%
COc1ccccc1NC(=O)c1cc2c(n1C)CCN(Cc1cccc(C)c1)C2	32µM*	u	0%	u	i
CSc1ccc(Nc2ncncc2-c2nc(-c3ccccc3)no2)cc1	i	3%	7%	-10%	i
O[C@@H]1C[C@@H](c2nc(-c3ccccc3)no2)N(Cc2cc3ccccc3o2)C1	40µM*	u	2%[70.6 µM]	u	-6%[88.5 µM]
CCOC(=O)[C@H]1[C@@H](O)C(=O)N(C(C)C)C12CCN(C(=O)c1cc(C)oc1C)CC2	x	-6%	x	u	x
COCCN1C(=O)c2ccccc2C(C(=O)Nc2cccc(OC)c2)C12CCCC2 (configuration not stated)	i	33%	0%	i	1%
Cc1cccc(C(=O)N2CCCCC2c2nc(C3CC3)n[nH]2)c1 (configuration not stated)	x	-2%	x	-23%	-4%
O=C(NCc1ccccn1)C1CCCCN1Cc1ccc(-c2ccsc2)cc1 (configuration not stated)	x	40µM*	x	40µM*	u
CC(=O)N1CCCC(COc2ccccc2C(=O)N2CCC(C)CC2)C1 (configuration not stated)	x	-15%	x	-24%	-7%
NCc1ccc(-c2ccc(OC(F)(F)F)cc2)cc1	x	25µM*	x	25µM*	-5%
CC(=O)c1cccc(NC(=O)Cn2c(N3CCc4ccccc4C3)nc(C)cc2=O)c1	i	45µM*	-22%	u	-1%
CC(C)(C)COC(=O)N1C[C@H](C(N)=O)[C@H]2c3ccccc3N(CC3CC3)C(=O)[C@]21C	x	u	x	-24%[46.1 µM]	-11%[27.3 µM]
Cc1nn2c(c1-c1ccccc1N1CCCC1)N(C(=O)c1cccc(N(C)C)c1)CCC2	i	89µM*	-5%[70.6 µM]	u	0%[88.5 µM]
CN(C)CCNC(=O)c1nc2nc(-c3ccccc3)c(-c3cccnc3)cc2n1C	i	u	0%[70.6 µM]	u	-7%[88.5 µM]
Cc1noc(C)c1-c1cnc(Nc2cccc(C(F)(F)F)c2)c2c1CCO2	u	63µM*	-17%[70.6 µM]	u	-13%[88.5 µM]
O=C(NCC1Cn2cccc2CN1Cc1ccccc1)c1ccoc1 (configuration not stated)	u	-29%	3%	u	i
O=C(CCn1ccn2nc3c(c2c1=O)CCCC3)Nc1ccc(F)cc1	i	-20%	-6%	i	5%
CNc1nccc(N2CCC(CC(=O)N3CCN(C(C)=O)CC3)CC2)n1	i	u	0%	-9%	5%
CC(C)Cn1c(=O)c(C(=O)N2CCN(C(=O)Nc3ccc(Cl)cc3)CC2)nc2cccnc21	x	i	x	-19%	i
COc1ccccc1Oc1ncccc1CNC(=O)c1ccccc1SC	32µM*	u	-3%	-16%	i
Cc1ccc(-c2c(C(=O)N3CCOCC3)nc3sccn23)cc1	x	-16%[172 µM]	x	-3%[138 µM]	i
Cc1csc(NC(=O)c2nc3c(o2)CCN(Cc2ccc4[nH]ccc4c2)CC3)n1	35µM*	100µM*	-17%[70.6 µM]	u	i
Cn1ncc2c(C(=O)Nc3cccnc3)cc(-c3ccc(C(F)(F)F)cc3)nc21	x	4%	x	-2%	x
Cc1csc(NC(=O)c2nc3c(o2)CCN(Cc2cc(F)ccc2F)CC3)n1	28µM*	u	-13%[70.6 µM]	u	-21%[88.5 µM]
SMILES	FLuc inh	HEK293 tox	NPR1 antag	3T3 cytotox	GPT2 inh
CCOC(=O)[C@@H]1[C@@H](OC(N)=O)C(=O)N(C(C)C)C12CCN(S(=O)(=O)c1ccccc1)CC2	x	2%	x	u	x
Cc1ccc(-c2nnc(C3CN(C(=O)c4ccccc4C)CC34CCOCC4)o2)cc1 (configuration not stated)	i	u	1%	-8%	i
CCn1cc(-c2ccc(Cl)cc2)cc1C(=O)N1CCCN(C)CC1	i	25µM*	-9%	18µM*	i
C[C@H]1CCCN1C(=O)c1nnc(CNc2ccc(OC(F)(F)F)cc2)n1-c1ccccc1	i	u	0%	-22%	i
O=C(c1ccc2nnc(-c3cc(F)ccc3F)n2c1)N1CCOCC1	x	4%	x	-11%	-1%
Cc1nn(-c2ccccc2)c2c1C(C(C)C)N(C1CCN(C(=O)c3ccccc3F)C1)C2=O (configuration not stated)	x	79µM*	x	u	x
Cn1ncc2c(C(=O)NCc3ccccc3F)cc(-c3ccccc3C(F)(F)F)nc21	x	40µM*	x	u	x
N#Cc1ccc(C(=O)N2CCC(n3cc(-c4nc(-c5ccccc5)no4)nn3)C2)cc1 (configuration not stated)	u	u	u	u	i
Cc1ccc(S(=O)(=O)N(C)C2CCCc3ccccc32)cc1 (configuration not stated)	i	89µM*	-9%[70.6 µM]	u	0%[88.5 µM]
COc1cccc(CC(=O)N2CCC(c3n[nH]c(=O)n3-c3ccc(C)cc3)CC2)c1	i	0%	10%	10µM*	i
COc1ccc(-c2noc(-c3nc(-c4cccnc4)no3)n2)cc1	i	13%	-1%	4%	-1%
O=C(NCc1ccccc1)C1CCN(C(=O)c2nnn3c2COC(c2ccc(F)cc2)C3)CC1 (configuration not stated)	i	11%	1%	-16%	i
CN(Cc1cccc(N2CCN(C(=O)OC(C)(C)C)CC2)c1F)[S+](C)(=O)[O-]	x	79µM*	x	u	x
CC1=C[C@@H](CNC(=O)N2CCOCC2)[C@H](C(C)C)C[C@H]1Cc1nc2ccccc2n1C	i	63µM*	u	63µM*	0%[88.5 µM]
COc1ccccc1C(=O)N1CCCN(c2cc(-c3ccc(Br)cc3)[nH]n2)CC1	i	40µM*	u	u	-29%
CN1C[C@@H](NC(=O)c2ccc(C(C)(C)C)cc2)C[C@H]1c1nc(-c2ccncc2)no1	u	71µM*	1%[70.6 µM]	u	-1%[88.5 µM]
